We go through eight compounds from PubChem BioAssay (NCI).

Among the test systems are DU-145 prostate; K-562 leukemia; MALME-3M melanoma; MDA-MB-231 breast; RXF 393 renal; SF-268 CNS; SF-295 CNS; SF-539 CNS; UACC-257 melanoma; M14 melanoma; HCT-15 colon; HT29 colon; SNB-75 CNS; SNB-19 CNS; U251 CNS; PC-3 prostate; SK-MEL-5 melanoma; UACC-62 melanoma; LOX IMVI melanoma; SK-MEL-28 melanoma.
Common to all, as to assay: NCI-60 one-dose screen, 48 h (100 = growth as untreated, 0 = no growth, -100 = all killed)
What all share (details): 10 µM unless noted

Compounds without any hit were thinned out: in the full panel of roughly 83,000, 20% have a hit.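 The endpoint reported here, percent growth, reads 100 for growth as untreated, 0 for no net growth and -100 for all cells dead.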 Unmarked numbers belong to inactive results. The source made the active and inactive calls. How the source made its calls: active means growth percent below 10; inactive means the rest.

As for `CCCn1cc2c(=O)nc3sc(Cc4ccccc4)c(C)n3c2n1`, the growth in the test with DU-145 prostate was 104%; in the test with K-562 leukemia it was 77.5%; in the test on MALME-3M melanoma, 112%; with MDA-MB-231 breast it was 99.3%; in the test with RXF 393 renal, 119%; with SF-268 CNS, 94.8%. Further, the growth is 120% in the test with SF-295 CNS; 99.7% in the test on SF-539 CNS; 88.3% in the test with UACC-257 melanoma; 112% with M14 melanoma; 106% with HCT-15 colon; 98% in the test with HT29 colon. Besides, the growth was 97.6% with SNB-75 CNS; 98% in the test with SNB-19 CNS; 93.2% with U251 CNS; 98.5% in the test with PC-3 prostate; 107% in the test on SK-MEL-5 melanoma; 95% in the test with UACC-62 melanoma. The growth in the test with LOX IMVI melanoma was 94%; with SK-MEL-28 melanoma, 123%.
`N#CC(C#N)N=Nc1ccc(Br)cc1`: the growth was 38.5% in the test on DU-145 prostate; 12.5% in the test with K-562 leukemia; 12.1% in the test on MALME-3M melanoma; 18.5% in the test on MDA-MB-231 breast; 87.4% with RXF 393 renal; 90.2% in the test with SF-268 CNS. Besides, the growth in the test on SF-295 CNS is 95.7%; with SF-539 CNS, 30.4%; in the test on UACC-257 melanoma, 10%; in the test with M14 melanoma, 42.9%; in the test with HCT-15 colon, 16.8%; in the test with HT29 colon, 20.9%. In addition, the growth is 94.2% in the test with SNB-75 CNS; 96.3% in the test on SNB-19 CNS; 83.4% in the test on U251 CNS; 19.1% with PC-3 prostate; 77.9% with SK-MEL-5 melanoma; 37.4% in the test on UACC-62 melanoma. Moreover, the growth was 60.1% with LOX IMVI melanoma and 43.8% in the test with SK-MEL-28 melanoma.
For the compound `C=C(C)[C@@H]1CCC[C@]2(COS(=O)(=O)c3ccc(C)cc3)CC[C@]3(C)[C@@H](CC[C@@H]4[C@@]5(C)CCCNC(C)(C)[C@@H]5CC[C@]43C)[C@@H]12`, the growth in the test on DU-145 prostate was 0.903% (active); in the test with K-562 leukemia, -33.4% (active); in the test with MALME-3M melanoma, 4.1% (active); in the test with MDA-MB-231 breast, -10.3% (active); with RXF 393 renal, -79.9% (active); in the test with SF-268 CNS, 48.2%. Also, the growth was -11.5% (active) in the test with SF-295 CNS; 71.9% with SF-539 CNS; 58.5% in the test on UACC-257 melanoma; -20.6% (active) in the test with M14 melanoma; -61.5% (active) with HCT-15 colon; -50.8% (active) with HT29 colon. The growth was 81.6% with SNB-75 CNS; 39% in the test on SNB-19 CNS; -82.1% (active) with U251 CNS; 10.5% in the test on PC-3 prostate; 92.1% in the test on SK-MEL-5 melanoma; 87.7% in the test on UACC-62 melanoma. Moreover, the figures for the growth in the test with LOX IMVI melanoma and in the test with SK-MEL-28 melanoma were -86.5% (active) and 68.3%, respectively.
Consider `CCSc1nc2scc(C)c2c(=O)[nH]1`, for which the growth with DU-145 prostate was 105%; with K-562 leukemia it was 99.9%; in the test with MALME-3M melanoma it was 106%; in the test with MDA-MB-231 breast it was 104%; in the test on RXF 393 renal, 112%; with SF-268 CNS, 100%. The growth is 99.2% in the test on SF-295 CNS; 99.2% in the test with SF-539 CNS; 105% in the test on UACC-257 melanoma; 107% in the test with M14 melanoma; 104% in the test with HCT-15 colon; 105% in the test on HT29 colon. Moreover, the growth with SNB-75 CNS was 90.2%; in the test on SNB-19 CNS it was 96.5%; in the test with U251 CNS it was 97.1%; in the test with PC-3 prostate, 98.7%; with SK-MEL-5 melanoma, 99.9%; in the test on UACC-62 melanoma, 94.1%. Further, the growth is 99.7% in the test on LOX IMVI melanoma and 105% in the test with SK-MEL-28 melanoma.
As for `CN(C)Cc1ccc(O)c(C(=O)O)c1`, the growth is 114% in the test on DU-145 prostate; 107% in the test on K-562 leukemia; 116% in the test with MALME-3M melanoma; 121% in the test with MDA-MB-231 breast; 122% with RXF 393 renal; 104% in the test on SF-268 CNS. The growth was 123% in the test on SF-295 CNS; 100% in the test on SF-539 CNS; 109% in the test on UACC-257 melanoma; 113% with M14 melanoma; 107% in the test on HCT-15 colon; 107% with HT29 colon. Moreover, the growth in the test with SNB-75 CNS was 108%; in the test on SNB-19 CNS, 109%; in the test with U251 CNS, 93.3%; with PC-3 prostate, 105%; with SK-MEL-5 melanoma, 108%; in the test with UACC-62 melanoma it was 104%. In addition, the results for the growth in the test on LOX IMVI melanoma and in the test with SK-MEL-28 melanoma were 99.4% and 119%, respectively.
On to `CC(C)c1ccc(C(=O)Nc2nc3ccc(O)c(CN(C)C)c3s2)cc1`, for which the growth was 63.1% in the test with DU-145 prostate; 1.54% (active) in the test on K-562 leukemia; 71.4% in the test with MALME-3M melanoma; 44.8% in the test on MDA-MB-231 breast; 97.4% with RXF 393 renal; 87.2% in the test on SF-268 CNS. Besides, the growth in the test with SF-295 CNS was 96.3%; with SF-539 CNS, 69%; in the test with UACC-257 melanoma, 50.9%; in the test on M14 melanoma, 26.8%; in the test on HCT-15 colon, 20%; with HT29 colon it was 23.8%. Besides, the growth with SNB-75 CNS is 107%; in the test on SNB-19 CNS, 97.9%; in the test with U251 CNS, 69.1%; in the test with PC-3 prostate it was 83%; with SK-MEL-5 melanoma, 74.4%; in the test with UACC-62 melanoma, 66%. Also, the growth in the test with LOX IMVI melanoma is 28.1%; with SK-MEL-28 melanoma, 96.1%.
Turning to `COc1ccc(NC(=O)c2sc3nc(C)c(C(=O)/C=C/c4ccccc4)cc3c2N)cc1`, the growth was 26.5% in the test with DU-145 prostate; 14.4% in the test with K-562 leukemia; 97.3% with MALME-3M melanoma; 60.8% with MDA-MB-231 breast; -1.08% (active) in the test with RXF 393 renal; 28.7% in the test with SF-268 CNS. Moreover, the growth in the test on SF-295 CNS is 48.8%; in the test with SF-539 CNS, 38.2%; in the test with UACC-257 melanoma it was 98.3%; with M14 melanoma it was 61.5%; in the test on HCT-15 colon, 0.101% (active); in the test with HT29 colon, 0.196% (active). Moreover, the growth with SNB-75 CNS is 12.2%; with SNB-19 CNS, 10.6%; in the test with U251 CNS, 1.8% (active); with PC-3 prostate, 52.6%; in the test on SK-MEL-5 melanoma it was 74.3%; in the test on UACC-62 melanoma, 51.8%. In addition, the growth in the test with LOX IMVI melanoma was -74.7% (active); in the test with SK-MEL-28 melanoma, 85.7%.
With `COCCn1cc(-c2nc(-c3cc4cccnc4[nH]3)cs2)c2cc(OC)ccc21`, the growth in the test with DU-145 prostate is 40.9%; in the test with K-562 leukemia it was 6.65% (active); in the test on MALME-3M melanoma, 73.9%; in the test with MDA-MB-231 breast it was 2.87% (active); with RXF 393 renal, 23.2%; in the test on SF-268 CNS, 44.9%. The growth with SF-295 CNS was 14.6%; in the test with SF-539 CNS, 30.8%; in the test with UACC-257 melanoma, 30.6%; in the test with M14 melanoma, 37.6%; in the test with HCT-15 colon it was 20.3%; in the test on HT29 colon, 30.9%. Besides, the growth with SNB-75 CNS was 9.81% (active); with SNB-19 CNS, 61.6%; in the test on U251 CNS, 32.8%; in the test on PC-3 prostate, 10.4%; with SK-MEL-5 melanoma it was 39.1%; in the test on UACC-62 melanoma it was 49.8%. The growth is 33.2% with LOX IMVI melanoma and 62.8% in the test with SK-MEL-28 melanoma.
